Data on eight compounds can be found in PubChem BioAssay.

The test system of experiment [1] is Plasmodium falciparum Sir2 (PF13_0152, Sir2A). The experiment in a line: Plasmodium falciparum Sir2A binding compounds – biochemical, small-molecule microarray, 635 nm fluorescence, primary screen (AID 1098).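 Also: score merges spot fluorescence intensity with its signal-to-noise ratio.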 As to conditions: fluorescence 635 nm, higher = more signal.
The nature of experiment [2]: probe aDKK1 binding to arrayed compounds – biochemical, biotinylated probe, 635/667 nm fluorescence, primary screen (AID 1099).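 Also: score merges 667nm spot fluorescence with signal to noise across triplicate slides.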 As to conditions: small-molecule microarray, higher = more signal.
A short description of experiment [3]: probe aCHRDL2 binding to arrayed compounds – biochemical, biotinylated probe, 635/667 nm fluorescence, primary screen (AID 1100). As to conditions: small-molecule microarray, higher = more signal.
Experiment [4] in a line: change in splice reporter luminescence, either direction, cell-based, HEK293, spliceosome inhibition project, primary screen (AID 1101).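 Also: HEK293 cells carrying a splicing-competent luciferase reporter gene; test concentration not given here.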 The settings on record: HEK293 splicing luciferase reporter, 24 h, higher = more signal, called active from +8 up or from −8 down. (In general: A reporter such as luciferase makes a cellular process visible.)
Experiment [5] concerns the target Fibroblast growth factor 10 (Homo sapiens) (UniProt O15520). The experiment in a line: compounds binding fibroblast growth factor 10 – biochemical, small-molecule microarray, 635 nm fluorescence, primary screen (AID 1102). The settings on record: FGF10 binding, fluorescence 635 nm, higher = more signal.
Experiment [6] concerns glycogen synthase kinase-3 (GSK3A per assay name; protocol says GSK3B). Briefly: compounds binding glycogen synthase kinase-3 – biochemical, small-molecule microarray, 635 nm fluorescence, GSK3A, primary screen (AID 1103). Also: the record names both GSK3A and GSK3B. As to conditions: fluorescence 635 nm, higher = more signal.
Experiment [7] addresses Epidermal growth factor receptor (Homo sapiens) (UniProt P00533). Briefly: compounds binding epidermal growth factor receptor – biochemical, small-molecule microarray, 635 nm fluorescence, primary screen (AID 1104).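 Also: score merges 667 nm emission intensity with spot signal to noise over triplicate slides.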 As to conditions: EGFR binding, higher = more signal.
The target of experiment [8] is Follistatin-related protein 3 (Homo sapiens) (UniProt O95633). The experiment in a line: compounds binding follistatin-related protein 3 – biochemical, small-molecule microarray, 635 nm fluorescence, primary screen (AID 1105).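 Also: score merges emission near 667 nm and signal to noise per printed spot across three slides.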 The settings on record: FSTL3 binding, higher = more signal.
Follistatin-related protein 3 (Homo sapiens), sequence (O95633 whole entry, looked up): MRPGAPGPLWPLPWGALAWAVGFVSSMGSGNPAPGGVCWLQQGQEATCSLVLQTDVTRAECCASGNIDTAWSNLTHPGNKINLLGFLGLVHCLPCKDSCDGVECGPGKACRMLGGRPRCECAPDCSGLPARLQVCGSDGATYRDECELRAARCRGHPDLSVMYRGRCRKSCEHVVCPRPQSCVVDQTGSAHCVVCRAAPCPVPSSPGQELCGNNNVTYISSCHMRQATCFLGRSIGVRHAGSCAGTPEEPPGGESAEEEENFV
The target of experiment [9] is Dickkopf-related protein 1 (Homo sapiens) (UniProt O94907). The experiment in a line: small molecules binding DKK1 protein – biochemical, small-molecule microarray, 635 nm fluorescence scan, primary screen (AID 1106).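 Also: score merges emission near 667 nm with signal to noise over three replicate slides.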 As to conditions: higher = more signal.
Dickkopf-related protein 1 (Homo sapiens), sequence (O94907 whole entry, looked up): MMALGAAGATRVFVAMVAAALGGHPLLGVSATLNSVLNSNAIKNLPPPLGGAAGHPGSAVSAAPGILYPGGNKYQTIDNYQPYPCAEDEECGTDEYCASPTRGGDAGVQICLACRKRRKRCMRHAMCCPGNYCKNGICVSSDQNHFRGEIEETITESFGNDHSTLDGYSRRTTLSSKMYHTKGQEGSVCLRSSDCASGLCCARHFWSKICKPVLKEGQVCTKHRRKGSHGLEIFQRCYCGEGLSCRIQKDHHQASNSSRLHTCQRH
The subject of experiment [10] is Inhibin beta A chain (activin A). The experiment in a line: small molecules binding activin A – biochemical, small-molecule microarray, 635 nm fluorescence scan, primary screen (AID 1107).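 Also: mouse activin A protein probed at 4.33 µg/mL on printed slides; score merges bound-protein fluorescence near 667 nm with spot signal-to-noise.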 The settings on record: INHBA, higher = more signal.
Experiment [11] deals with Human papillomavirus type 1a protein E7 (residues 44-93). The experiment in a line: small molecules binding HPV E7 44-93 – biochemical, small-molecule microarray, residues 44-93, 635 nm fluorescence, primary screen (AID 1108).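 Also: E7 fragment applied at 1 µg/mL in TBST for 1 h at 4 C; score combines spot fluorescence with its signal to noise ratio.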 As to conditions: fluorescence 635 nm, higher = more signal.
The nature of experiment [12]: hepatitis C replication reporter changes, two-sided – Huh7 cells, luciferase reporter, HCV replication inhibitor project, primary screen (AID 1109).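 Also: huh7 hepatoma cells harbouring a luciferase neomycin HCV replicon reporter; luciferase luminescence as measure of HCV replicon replication; test concentration not given here.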 The settings on record: Huh7 HCV replicon luciferase reporter, 48 h; higher = more signal.
Experiment [13] concerns the target Left-right determination factor 2 (Homo sapiens) (UniProt O00292). Briefly: small molecules binding LEFTY2 protein – biochemical, small-molecule microarray, 635 nm fluorescence scan, primary screen (AID 1110). The settings on record: higher = more signal.
Experiment [14] deals with Calmodulin-1 (Homo sapiens) (UniProt P0DP23). Briefly: small molecules binding calmodulin-1 with EGTA – biochemical, small-molecule microarray, Cy5-labelled CALM1, profiling panel (AID 1111).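 Also: labelled calmodulin applied in Tris saline Tween buffer holding calcium plus EGTA and DTT.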 The settings on record: Cy5-CALM1 binding fluorescence, higher = more signal.
For experiment [15] the target is unchanged. The experiment in a line: small molecules binding Ca-loaded calmodulin-1 – biochemical, small-molecule microarray, Cy5-labelled CALM1, plus calcium, artefact control for SMM control-protein annotation, profiling panel (AID 1112).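 Also: score merges spot fluorescence with signal to noise from triplicate slides.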 The settings on record: Cy5-CALM1 binding fluorescence, higher = more signal.
A short description of experiment [16]: probe aWnt5a binding to arrayed compounds – biochemical, biotinylated probe, 635/667 nm fluorescence, primary screen (AID 1113).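 Also: score merges 667 nm fluorescence intensity with signal-to-noise per printed feature.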 The settings on record: small-molecule microarray, higher = more signal.
A short description of experiment [17]: probe aShh binding to arrayed compounds – biochemical, biotinylated probe, 635/667 nm fluorescence, primary screen (AID 1114).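 Also: probe is biotin-labelled aShh protein from a stem cell growth factor screen; measures binding of labelled protein to compounds printed on the slide; score merges feature fluorescence at 667 nm with signal-to-noise.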 The settings on record: small-molecule microarray, higher = more signal.
Experiment [18] in a line: probe aNog binding to arrayed compounds – biochemical, biotinylated probe, 635/667 nm fluorescence, primary screen (AID 1115).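 Also: probe is biotinylated aNog protein used at 0.15 µg/mL for 1 h at 4 C; z-score combines 667 nm fluorescence of each spot with its signal to noise.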 As to conditions: small-molecule microarray, higher = more signal.
Experiment [19] deals with Torsin-1A-interacting protein 1 (Homo sapiens) (UniProt Q5JTV8). Briefly: compound microarray binding of lysate hLAP1 – cell lysate, small-molecule microarray, COS7 lysate, 635/667 nm fluorescence, primary screen (AID 1116). As to conditions: 635 nm fluorescence, higher = more signal.
Torsin-1A-interacting protein 1 (Homo sapiens), sequence (Q5JTV8 whole entry, looked up): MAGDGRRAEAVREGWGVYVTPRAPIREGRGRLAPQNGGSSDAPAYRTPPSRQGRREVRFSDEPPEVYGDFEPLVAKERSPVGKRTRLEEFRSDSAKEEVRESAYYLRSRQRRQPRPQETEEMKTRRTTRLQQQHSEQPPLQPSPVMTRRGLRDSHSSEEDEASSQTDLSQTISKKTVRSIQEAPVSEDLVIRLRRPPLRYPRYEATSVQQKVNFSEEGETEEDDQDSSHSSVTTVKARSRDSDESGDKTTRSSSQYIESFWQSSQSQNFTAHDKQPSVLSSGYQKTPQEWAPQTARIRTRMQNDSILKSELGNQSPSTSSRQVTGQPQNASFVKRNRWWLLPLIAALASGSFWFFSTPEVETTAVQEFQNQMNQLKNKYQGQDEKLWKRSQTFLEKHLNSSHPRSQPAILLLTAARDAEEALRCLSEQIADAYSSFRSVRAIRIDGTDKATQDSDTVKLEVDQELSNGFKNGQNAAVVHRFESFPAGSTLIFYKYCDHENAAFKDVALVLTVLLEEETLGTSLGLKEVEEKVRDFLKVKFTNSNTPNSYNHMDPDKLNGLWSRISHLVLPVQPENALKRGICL
The target in experiment [20] is Alpha-bungarotoxin (Bungarus multicinctus) (UniProt P60615). Briefly: compounds binding labelled alpha-BTX control protein – biochemical, small-molecule microarray, Alexa647 label, 635/667 nm fluorescence, artefact control for SMM control protein annotation, profiling panel (AID 1117). As to conditions: alpha-BTX-A647 binding fluorescence, higher = more signal.
Alpha-bungarotoxin (Bungarus multicinctus), sequence (P60615 whole entry, looked up): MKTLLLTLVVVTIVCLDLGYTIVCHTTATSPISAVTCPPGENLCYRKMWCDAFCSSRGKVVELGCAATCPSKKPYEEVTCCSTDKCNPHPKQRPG

Each structure is given as a SMILES string. Active and inactive are the calls of the source.

Epidermal growth factor receptor (Homo sapiens), sequence (P00533 whole entry, looked up): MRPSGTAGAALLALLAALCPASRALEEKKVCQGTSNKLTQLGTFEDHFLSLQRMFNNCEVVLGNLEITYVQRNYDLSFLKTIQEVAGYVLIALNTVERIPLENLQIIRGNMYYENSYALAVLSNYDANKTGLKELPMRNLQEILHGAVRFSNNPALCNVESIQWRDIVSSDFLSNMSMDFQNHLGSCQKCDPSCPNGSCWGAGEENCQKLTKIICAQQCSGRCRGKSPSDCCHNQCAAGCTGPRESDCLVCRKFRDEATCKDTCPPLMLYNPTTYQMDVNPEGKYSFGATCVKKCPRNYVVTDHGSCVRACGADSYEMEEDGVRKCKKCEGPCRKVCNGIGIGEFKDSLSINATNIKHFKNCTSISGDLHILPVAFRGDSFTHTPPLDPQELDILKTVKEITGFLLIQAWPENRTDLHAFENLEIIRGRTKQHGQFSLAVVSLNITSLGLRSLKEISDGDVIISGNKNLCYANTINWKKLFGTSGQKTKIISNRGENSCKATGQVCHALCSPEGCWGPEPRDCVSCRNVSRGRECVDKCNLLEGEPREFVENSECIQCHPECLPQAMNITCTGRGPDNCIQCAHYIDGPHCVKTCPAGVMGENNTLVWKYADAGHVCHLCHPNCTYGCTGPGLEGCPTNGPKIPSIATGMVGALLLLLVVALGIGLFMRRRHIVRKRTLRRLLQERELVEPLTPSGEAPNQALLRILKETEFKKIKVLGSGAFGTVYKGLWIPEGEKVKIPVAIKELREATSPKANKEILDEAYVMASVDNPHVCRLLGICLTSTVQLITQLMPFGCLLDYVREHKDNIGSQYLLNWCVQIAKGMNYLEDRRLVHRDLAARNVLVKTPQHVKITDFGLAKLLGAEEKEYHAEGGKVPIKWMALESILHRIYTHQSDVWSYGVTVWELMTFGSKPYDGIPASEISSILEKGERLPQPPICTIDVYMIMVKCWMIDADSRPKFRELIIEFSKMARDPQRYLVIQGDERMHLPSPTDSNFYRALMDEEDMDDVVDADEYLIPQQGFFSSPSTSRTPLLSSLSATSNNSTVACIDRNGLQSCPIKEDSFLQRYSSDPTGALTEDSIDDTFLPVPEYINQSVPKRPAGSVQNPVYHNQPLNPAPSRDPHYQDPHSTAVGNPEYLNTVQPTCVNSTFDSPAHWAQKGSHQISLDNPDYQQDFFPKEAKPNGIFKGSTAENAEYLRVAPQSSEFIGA
Fibroblast growth factor 10 (Homo sapiens), sequence (O15520 whole entry, looked up): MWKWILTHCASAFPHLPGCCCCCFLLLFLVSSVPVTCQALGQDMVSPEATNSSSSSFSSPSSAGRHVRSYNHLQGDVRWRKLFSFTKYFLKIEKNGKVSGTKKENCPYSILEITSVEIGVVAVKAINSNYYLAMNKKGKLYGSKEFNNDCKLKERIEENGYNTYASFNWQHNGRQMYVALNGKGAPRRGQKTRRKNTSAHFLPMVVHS
Left-right determination factor 2 (Homo sapiens), sequence (O00292 whole entry, looked up): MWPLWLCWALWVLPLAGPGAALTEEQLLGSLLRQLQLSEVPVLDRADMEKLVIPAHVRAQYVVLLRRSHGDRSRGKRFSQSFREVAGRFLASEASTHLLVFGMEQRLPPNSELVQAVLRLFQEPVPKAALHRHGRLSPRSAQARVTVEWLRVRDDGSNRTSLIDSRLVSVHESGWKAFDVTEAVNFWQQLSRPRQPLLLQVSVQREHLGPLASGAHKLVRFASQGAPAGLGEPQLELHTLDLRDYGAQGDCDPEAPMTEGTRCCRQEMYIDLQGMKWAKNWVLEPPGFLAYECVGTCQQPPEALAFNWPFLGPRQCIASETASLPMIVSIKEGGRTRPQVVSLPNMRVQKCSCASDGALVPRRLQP

`O=C1O[C@@H](c2ccccc2)[C@@H](c2ccccc2)N2[C@@H](c3ccccc3OCCO)[C@]3(C(=O)Nc4ccc(C#CC5=CCCCC5)cc43)[C@@H](C(=O)NC[C@H](O)c3ccccc3)[C@H]12`: the composite z-score in experiment [1] is 1.3; in [2], -0.108; in experiment [3], -0.149; in experiment [5] it was 0.717; in [6], 1.3; in [7], 0.496. In addition, the composite z-score in experiment [8] was determined as 1.22; in [9], 0.352; in [10], 0.623; in [11] it was 1.35; in experiment [13] it was 0.556; in experiment [14], 1.08. Also, the composite z-score was 0.0728 in [15]; 0.0388 in experiment [16]; -0.0709 in experiment [17]; 0.0483 in experiment [18]; 0.519 in experiment [19]; 1.31 in experiment [20]. In addition, the z-score in experiment [4] was -1.13 (inactive); in [12] it was -3.33.

For `CN1C(=O)C2C(C1=O)C1C=C(c3ccc(CO)cc3)C2C(c2cccs2)N1Cc1cccc(OC(F)(F)F)c1` (stereo not given), the composite z-score in experiment [1] was 1.06; in experiment [2], 0.0564; in experiment [3], -0.137; in experiment [5], 1.07; in experiment [6], 1.27; in experiment [7], 0.0302. The composite z-score is 1.17 in experiment [8]; 0.483 in experiment [9]; 0.614 in [10]; 1.4 in experiment [11]; 0.526 in experiment [13]; 1.1 in [14]. The composite z-score was 0.334 in experiment [15]; 0.0077 in experiment [16]; -0.0749 in experiment [17]; -0.251 in experiment [18]; 0.291 in [19]; 1.43 in [20]. Moreover, the z-score in experiment [4] was -0.243 (inactive); in experiment [12], -1.3.

In the case of `CO[C@H]1O[C@H](CO)[C@@H](OC(=O)Nc2ccc(C(F)(F)F)cc2)[C@H](OC(=O)Nc2ccc3c(c2)OCO3)[C@H]1OC(=O)Nc1ccc2c(c1)OCO2`, the composite z-score in experiment [1] was 1.5; in [2], 0.517; in [3] it was 0.63; in experiment [5], 0.844; in experiment [6], 1.28; in experiment [7] it was -0.279. Besides, the composite z-score was determined as 0.871 in experiment [8]; 0.214 in experiment [9]; 0.483 in experiment [10]; 1.33 in experiment [11]; 0.0746 in [13]; 1.84 in [14]. Besides, the composite z-score in experiment [15] is -0.367; in [16], 0.0438; in [17] it was 0.0437; in experiment [18], 0.925; in [19] it was 2; in experiment [20], 0.648. Besides, the z-score in experiment [4] was -0.412 (inactive); in experiment [12] it was -2.79.

For `COCC(=C=CC[C@H](O)c1ccc(OCCO)cc1)C[C@H](O)COCc1ccccc1`, the composite z-score in experiment [1] is 1.56; in experiment [2], -0.199; in experiment [3] it was -0.228; in [5], 0.605; in experiment [6], 0.351; in [7], 0.291. Moreover, the composite z-score was 0.944 in [8]; 0.462 in [9]; 0.928 in experiment [10]; 0.486 in experiment [11]; 0.32 in experiment [13]; -0.0904 in experiment [14]. For the same compound, the composite z-score in [15] is -0.847; in experiment [16], -0.0718; in experiment [17], -0.279; in experiment [18], -0.302; in experiment [19], 1.52; in experiment [20], 0.439. For the same compound, the z-score in [4] is -1.11 (inactive); in [12], -0.313.

For the compound `O=C1O[C@@H](c2ccccc2)[C@@H](c2ccccc2)N2[C@@H](c3ccc(O)cc3)[C@]3(C(=O)Nc4ccccc43)[C@@H](C(=O)Nc3nc4ccccc4s3)[C@H]12`, the composite z-score in [1] is 1.38; in experiment [2] it was -0.111; in [3] it was 0.02; in [5], 0.488; in experiment [6] it was 0.878; in experiment [7], -0.104. Further, the composite z-score in experiment [8] was 0.415; in experiment [9], 0.065; in experiment [10], 0.3; in [11], 1.36; in experiment [13], 0.0034; in experiment [14] it was 1.28. The composite z-score in experiment [15] is -0.596; in experiment [16], 0.0495; in experiment [17], 0.0815; in experiment [18], -0.179; in experiment [19] it was 0.0579; in [20], 1.32. Moreover, the z-score is 0.641 (inactive) in experiment [4] and -2.35 in experiment [12].

As for `CC(=O)n1cc(C(O)C2C=CC3C(=O)N(c4ccccc4)C(=O)C3N2Nc2ccccc2)c2ccccc21` (stereo not given), the composite z-score was 0.454 in experiment [1]; 1.81 in experiment [2]; 1.52 in experiment [3]; 0.833 in experiment [5]; -0.669 in experiment [6]; 0.444 in experiment [7]. Moreover, the composite z-score in experiment [8] is 1.19; in experiment [9], 0.325; in experiment [10], 1.93; in [11], -0.175; in [13], -0.183; in experiment [14] it was 0.735. The composite z-score in [15] was 0.671; in experiment [16] it was 0.13; in [17], 1.21; in experiment [18], 0.974; in experiment [19] it was 1.09; in experiment [20] it was 1.41. For the same compound, the z-score in experiment [4] is -1.22 (inactive); in experiment [12], -1.95.

Regarding `CCOC(=O)C[C@H]1[C@H](OC(=O)c2ccccc2-c2ccccc2)[C@@H](NC(=O)c2ccc3ccccc3n2)c2cc(OCCCO)ccc2N1C(=O)c1ccc2ccccc2n1`, the composite z-score is 0.638 in [1]; -0.267 in experiment [2]; -0.535 in experiment [3]; 0.611 in experiment [5]; 0.0214 in experiment [6]; 0.378 in experiment [7]. Also, the composite z-score was 0.469 in experiment [8]; 0.452 in experiment [9]; -0.0055 in experiment [10]; 0.437 in experiment [11]; 0.152 in experiment [13]; -0.0654 in [14]. Moreover, the composite z-score in experiment [15] is -0.127; in experiment [16], -0.174; in [17], -0.265; in experiment [18], -0.328; in experiment [19] it was 0.358; in experiment [20], 0.567. The z-score was -1.19 (inactive) in [4] and -0.863 in experiment [12].

In the case of `C=CCOC(=O)[C@@H]1[C@H]2C(=O)O[C@H](c3ccccc3)[C@H](c3ccccc3)N2[C@H](c2ccc(OCCOC(=O)[C@H]3C[C@H]4C(=O)N[C@@H](CCCC[N+](C)(C)C)C(=O)N4[C@H]3c3ccc(O)cc3)cc2)[C@@]12C(=O)Nc1ccc(I)cc12`, the composite z-score in [1] was 1.6; in [2], -0.144; in [3], -0.248; in experiment [5], 1.46; in experiment [6], 1.33; in experiment [7] it was 1.18. Further, the composite z-score in [8] was found to be 1.51; in experiment [9], 1.03; in experiment [10], 0.467; in experiment [11], 0.505; in [13] it was 1.05; in experiment [14], 1.64. For the same compound, the composite z-score in [15] is -0.116; in experiment [16], 0.0101; in experiment [17], 0.147; in experiment [18], -0.0927; in experiment [19] it was 1.49; in experiment [20], 1.89. Moreover, the z-score is -0.178 (inactive) in experiment [4] and -0.908 in [12].
